BAZ2B inh: qHTS Assay for Inhibitors of BAZ2B; AID 504333, 2011; Potency, µM (highest dose often 114 µM), for inactives: at the top dose activity change, negative = inhibition, hits mostly inhibitors; Bromodomain adjacent to zinc finger domain protein 2B (Homo sapiens), Q9UIF8; 4.4% of 360,000 active; AlphaScreen BAZ2B-H3K14Ac peptide displacement; further: potency means the concentration at half of the fitted maximal effect; on the % scale 0 is the no-effect control and ±100 the full control effect; nearly all actives have a fitted effect of over 60% in size
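BAZ2B (50 nM) with biotin-H3(5-23)K14Ac peptide (50 nM) in PBS pH 7.4, 0.01% Tween-20, preformed 30 min, then compound 30 min at room temperature; top concentration 110uM. AlphaScreen streptavidin donor/nickel chelate acceptor beads (10 ug/mL final), 20 min dark, signal read.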
Six1-Eya2 inh: qHTS Assay for Inhibitors of the Six1/Eya2 Interaction; AID 651725, 2012; Homeobox protein SIX1 (Homo sapiens) + Protein phosphatase EYA2 (Homo sapiens), …; AlphaScreen GST-Six1/His-Eya2 binding, biochemical; stronger effect = lower value; activity change, % (test concentration not listed); 0.56% of 360,000 active; in the data active means activity change below about -65%; inconclusive means mostly about -30% to -63%; further: on the % scale 0 is the no-effect control and ±100 the full control effect
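Six1/Eya2 binding was read as AlphaScreen signal after compounds were pinned into GST-Six1 plus His-tagged Eya2 (5X stock 250/500 nM) in pH 8.0 Tris/NaCl/TCEP buffer, beads added, then incubated 1 h, 37 C, dark.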
JMJD2A Tudor: qHTS Assay for Inhibitors of JMJD2A-Tudor Domain. Lysine-specific demethylase 4A (Homo sapiens), O75164. AlphaScreen JMJD2A-Tudor / H3K4me3 peptide binding. Potency, µM (top dose mostly 114 µM), for inactives: at the highest dose activity change, negative = inhibition, hits mostly inhibitors. 4.4% of 390,000 active. AID 504339, 2011; further: potency means the concentration at half of the fitted maximal effect; on the % scale 0 is the no-effect control and ±100 the full control effect; nearly all actives have a fitted effect of over 50% in size
Target sequence (O75164 whole entry, looked up, the tested form may be a part): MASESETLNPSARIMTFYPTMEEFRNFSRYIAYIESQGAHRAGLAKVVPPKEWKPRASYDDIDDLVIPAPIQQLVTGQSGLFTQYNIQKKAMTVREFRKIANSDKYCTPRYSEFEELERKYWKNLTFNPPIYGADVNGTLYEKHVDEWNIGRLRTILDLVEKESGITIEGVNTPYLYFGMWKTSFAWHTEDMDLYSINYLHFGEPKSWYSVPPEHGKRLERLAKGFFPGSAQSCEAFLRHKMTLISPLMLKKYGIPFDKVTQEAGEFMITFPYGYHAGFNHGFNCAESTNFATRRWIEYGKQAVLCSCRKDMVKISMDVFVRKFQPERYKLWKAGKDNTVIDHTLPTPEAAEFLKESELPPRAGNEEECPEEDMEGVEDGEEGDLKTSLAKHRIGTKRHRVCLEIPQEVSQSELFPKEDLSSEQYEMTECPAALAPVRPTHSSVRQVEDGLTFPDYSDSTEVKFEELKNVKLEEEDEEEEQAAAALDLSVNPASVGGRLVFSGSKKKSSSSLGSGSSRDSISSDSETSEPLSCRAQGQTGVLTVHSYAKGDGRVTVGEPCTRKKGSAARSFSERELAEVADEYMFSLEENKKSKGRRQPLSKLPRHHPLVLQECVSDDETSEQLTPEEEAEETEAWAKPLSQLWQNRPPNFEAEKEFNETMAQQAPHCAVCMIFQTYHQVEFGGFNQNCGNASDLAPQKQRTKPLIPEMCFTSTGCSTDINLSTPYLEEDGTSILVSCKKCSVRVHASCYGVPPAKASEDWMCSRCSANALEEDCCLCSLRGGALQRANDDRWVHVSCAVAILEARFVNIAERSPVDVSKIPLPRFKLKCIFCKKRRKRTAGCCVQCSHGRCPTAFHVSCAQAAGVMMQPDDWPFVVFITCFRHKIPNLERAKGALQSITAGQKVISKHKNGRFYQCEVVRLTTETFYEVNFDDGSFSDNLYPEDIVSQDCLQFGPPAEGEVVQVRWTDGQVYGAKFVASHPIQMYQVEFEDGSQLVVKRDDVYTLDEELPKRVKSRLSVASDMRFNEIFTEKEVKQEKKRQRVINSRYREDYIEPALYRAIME
HP1b binding inh: HTS for Inhibitors of HP1-beta Chromodomain Interactions with Methylated Histone Tails; AlphaScreen HP1-beta / biotin-H3K9me3 peptide binding; Potency, µM (doses to about 114 µM), for inactives: top-dose activity change, negative = inhibition, most hits filed as inhibitors; 0.56% of 390,000 active; Chromobox protein homolog 1 (Homo sapiens), P83916; further: potency means the concentration at half of the fitted maximal effect; nearly all actives have a fitted effect of over 70% in size
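Compound inhibition of the preformed complex between 50 nM HP1-beta and 50 nM biotinylated H3K9me3 peptide was read by AlphaScreen. Buffer was PBS pH 7.4 with 0.01% Tween-20. Incubations ran 30 min at room temperature, with 10 ug/mL donor/acceptor beads.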
G9a inh: qHTS Assay for Inhibitors of Histone Lysine Methyltransferase G9a; Histone-lysine N-methyltransferase EHMT2 (Homo sapiens), Q96KQ7; G9a H3K9 monomethylation, AlphaScreen, 2 h; Potency, µM (series often up to 102 µM), inactives show top-dose activity, negative = inhibition, most hits filed as inhibitors; 8.8% of 350,000 active; further: potency means the concentration at half of the fitted maximal effect; on the % scale 0 is the no-effect control and ±100 the full control effect; nearly all actives have a fitted effect of over 75% in size
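Signal arises when biotinylated H3K9 peptide, once monomethylated, bridges streptavidin donor and antibody-captured acceptor beads. Enzyme at 20 nM was preincubated 15 min with test compounds; peptide 500 nM and SAM 20 uM then reacted for 2 h.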
CtBP-E1A blk: qHTS Assay for Inhibitors of the CtBP/E1A Interaction; 0.49% of 340,000 active; AID 651724, 2012; AlphaScreen GST-E1A/His-CtBP binding, 1536-well; stronger effect = lower value; CtBP / adenovirus E1A interaction (AlphaScreen); activity change, % (concentration not given with the values); in the data active means activity change below about -65%; inconclusive means mostly about -30% to -63%; further: on the % scale 0 is the no-effect control and ±100 the full control effect
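AlphaScreen with 125 nM GST-E1A and 125 nM His-CtBP (5X stocks) in Tris pH 8.0, 300 mM NaCl, BSA, Tween 20, TCEP. Compounds preincubated 2 h at 37 deg C, then glutathione donor/nickel acceptor beads added for 1 h at 37 deg C in dark.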
Numbers without * were called inactive; ? = inconclusive; / = no result shown; [ ] = dose if it differs, or a comment. Rows were chosen to be rich in hits. Some 10% of all compounds tested hit in one or more screens of this group. Unless noted, the call rests on the fitted dose curve; in most records, active means well fitted inhibition curve with a large enough effect; inconclusive means small, poorly fitted or top-dose-only effect; inactive means no such curve, though single readings can be large or run the other way.

SMILES	BAZ2B inh	Six1-Eya2 inh	JMJD2A Tudor	HP1b binding inh	G9a inh	CtBP-E1A blk
O=C(NCCO)c1cccc2c1C(=O)c1ccccc1-2	21%	-4	-7%	31%	?	-3
O=C(c1ccccc1)c1ccc(Oc2ccc([N+](=O)[O-])cc2[N+](=O)[O-])cc1	/	-8	7.1µM*	?	/	0
Cc1ccc(/C=N/n2c(-c3ccc(Cl)cc3)n[nH]c2=S)s1	1%	0	?	22%	?	2
COc1cccc(-n2nc(C(=O)O)c3ccccc3c2=O)c1	-12%	-1	-22%	27%	?	6
CC(NC(=O)c1ccc(Cn2c(=O)c3cccn3c3cccnc32)cc1)c1ccccc1 (stereo not given)	2%	/	-14%	55%	-4%[59 µM]	/
Cc1ccccc1OCC(O)CN1CCN(C)CC1 (stereo not given)	?	-1	-27%	20%	50µM*	/
COc1ccc(NC(=O)N2CCN(Cc3nc4ccc(C)cc4o3)CC2)cc1OC	-18%	/	-6%	26%	12%[59 µM]	/
O=c1c2ccccc2nc(COc2ccccc2)n1/N=C/c1ccc(O)cc1O	?	?	-36%	-8%	2%	-8
CCc1ccc(C(=O)C(C)CN2CCCCC2)cc1 (stereo not given)	/	/	/	/	-49%[12.7 µM]	/
O=C(CN1C(=O)C2CCCCN2c2ccc(C(=O)N3CCCC3)cc21)NCc1ccc(F)cc1 (stereo not given)	-2%	/	-8%	26%[57 µM]	-1%[59 µM]	/
CCc1ccccc1NC(=O)c1c(NC(=O)c2ccccc2)sc2c1CCCC2	16%	/	6%	42%	29%[59 µM]	/
Nc1nc(N)c2cc(CNc3ccc(Cl)c(Cl)c3)ccc2n1	/	-15	/	/	/	-6
Cc1ccc(/C=C2\SC(=S)N(Cc3ccccc3)C2=O)o1	?	-2	14µM*	-21%	?	-1
COc1ccc(CN2CCc3cc(OC)c(OC)cc3C2)cc1O	?	15	45µM*	?	-138%[59 µM]	-12
C/C(=N\OCc1nc2ccccc2c(=O)n1/N=C/c1cc(C)cc([N+](=O)[O-])c1O)c1ccccc1	7.9µM*	4	-4%	33%	/	4
Cc1cc(C)n2nc(SCC(=O)N3CCN(c4ccc(F)cc4)CC3)nc2n1	5%	0	-3%	25%	-20%[59 µM]	1
O=C1OCCN1c1c(-c2ccccc2)c(-c2cccs2)nc2c(-c3ccccc3)cccc12	-4%	11	-3%	52%	40µM*	12
CCCCNC(=O)C1c2ccccc2OCC(=O)N1CCOC (stereo not given)	/	4	/	/	/	4
CC(C)(C)c1ccc(CC(=O)N2CCC2(C)C(=O)N2CCCCC2)cc1 (stereo not given)	/	7	/	/	/	-20
CNC(=O)c1[nH]cnc1C(=O)Nc1ccc(F)cc1	-10%	-12	-9%	21%	12%[2.33 µM]	-12
CCOc1cc(CN2CCN(c3cccc(C(F)(F)F)c3)CC2)ccc1OC	8.9µM*	-14	8.9µM*	?	22µM*	9
Cc1cc(O)c(CN(C)C)c2c1C(=O)/C(=C/c1ccco1)O2	-22%	-11	-26%	-9%	6.3µM*	9
Nc1nc(O)c(N=Nc2ccc(S(N)(=O)=O)cc2)c(=O)[nH]1	3%	-8	-3%	32%	?	-6
Oc1c(CN2CCOCC2)cc(CN2CCOCC2)c(O)c1CN1CCOCC1	/	3	7.9µM*	8.9µM*	/	2
O=C(NNc1nc(-c2ccc(Br)cc2)cs1)c1ccco1	-38%	-15	-26%	30%	28µM*	-1
SMILES	BAZ2B inh	Six1-Eya2 inh	JMJD2A Tudor	HP1b binding inh	G9a inh	CtBP-E1A blk
COc1ccc(-n2ncc(C(=O)NCCc3ccsc3)c2C2CCN(C(=O)OC(C)(C)C)CC2)cc1	-1%[57.1 µM]	/	-24%	26%	-23%[59 µM]	/
COc1ccc(S(=O)(=O)c2snnc2C)cc1	0%	1	-8%	53%	3%	/
COc1ccccc1NC(=O)c1ccccc1NS(=O)(=O)c1cccs1	-19%	-1	-1%	42%	50µM*	-1
COc1cccc(-c2cnc3c(NC(C)=O)cc(-c4ccc(C(=O)NC5CC5)cc4)cn23)c1	/	-10	/	/	/	-16
CN1c2ccccc2N(C)C1(C)c1ccccc1	46%	-24	8.9µM*	?	?	-17
COc1cccc(C(c2sc3nc(-c4ccco4)nn3c2O)N2CCC(O)CC2)c1 (stereo not given)	5%	/	-11%	89%	?	/
CN(C)c1nnnn1-c1ccccc1Oc1ncc(C(F)(F)F)cc1Cl	-4%	3	-10%	15%	18%	1
CC(C)c1ccc(/C=N/N2CCN(c3ccccn3)CC2)cc1	-23%	-6	-28%	6%	?	-14
C=CCN1CCN(C(c2ccccc2)c2nnnn2CCC(C)C)CC1 (stereo not given)	?	12	3.2µM*	51%	50µM*	-5
Cc1ccccc1C(=O)N1c2ncnn2C2(CCCCC2)[C@@H]2CCCC[C@@H]21	-11%	/	-9%	43%	-8%[59 µM]	/
CCCCOC(=O)CNc1n[nH]c(=S)[nH]c1=O	-35%	4	-24%	23%	-3%[12.7 µM]	1
COc1ccc(OC)c(CNC(=O)c2cnc3c(C)cccn3c2=O)c1	4%	/	3%	27%	5%[59 µM]	/
COc1ccc(NC(=O)CCC(=O)Nc2nnc(C3CCCCC3)s2)c(OC)c1	-11%	-9	-10%	27%	71µM*	-3
CC(C)=CCC12Oc3cc(O)ccc3C1(O)Oc1cc(O)c([C@H]3C=C(C)CC(c4ccc(O)cc4O)[C@H]3C(=O)c3ccc(O)cc3O)c(O)c1C2=O (stereo not given in full)	/	-6	40µM*	-11%	/	-4
CN(CCc1ccccn1)Cc1ccc(Cl)cc1Cl	50µM*	1	20µM*	?	-20%[0.0925 µM]	-4
Cc1oc(-c2ccc(Cl)cc2)cc1C(=O)/C(C#N)=C/Nc1cccc(OC(F)(F)F)c1	-16%	-1	-13%	17%	50µM*	-3
CN(C)CCCN(C(=O)c1ccc(S(=O)(=O)N2CCc3ccccc32)cc1)c1nc2ccc(F)cc2s1	?	-21	?	?	45µM*	-30
S=C(Nc1ccc(Cl)cc1Cl)N1CCCCC1	7%	2	-7%[57.1 µM]	?	29%[59 µM]	5

Source: PubChem (National Center for Advancing Translational Sciences (NCATS))
